Among the test systems are SK-MEL-2 melanoma; EKVX NSCLC; SN12C renal; UO-31 renal; TK-10 renal; ACHN renal; CAKI-1 renal; A498 renal; CCRF-CEM leukemia; MOLT-4 leukemia; SR leukemia; RPMI-8226 leukemia; OVCAR-8 ovarian; OVCAR-5 ovarian; SK-OV-3 ovarian; IGROV1 ovarian; OVCAR-3 ovarian; HS 578T breast; NCI/ADR-RES ovarian.
Holding throughout (experiment): NCI-60 one-dose screen, 48 h (100 = growth as untreated, 0 = no growth, -100 = all killed)
Settings in all cases: 10 µM unless noted

About 83,000 compounds went through this panel and 20% of them were active in at least one assay; those are over-represented in the sample as a whole.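 Values shown are percent growth following 48 h exposure of cells in 96-well plates to a single concentration of compound; below 10 was considered active.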 Unmarked numbers belong to inactive results. The source made the active and inactive calls.

Drawing on PubChem BioAssay (NCI), this text covers growth for six compounds.

On to `C#CCNC(=O)CC[C@@H](C)[C@H]1CC[C@H]2[C@@H]3CC[C@@H]4CC(=O)CC[C@]4(C)[C@H]3CC[C@]12C`, for which the growth in the experiment on SK-MEL-2 melanoma was -57.1% [100 µM] (active); with EKVX NSCLC it was -31.8% [100 µM] (active); in the experiment with SN12C renal, -72% [100 µM] (active); in the experiment with UO-31 renal, -92.6% [100 µM] (active); with TK-10 renal it was -16.8% [100 µM] (active); in the experiment with ACHN renal, -86.2% [100 µM] (active). For the same compound, the growth in the experiment on CAKI-1 renal was -59.4% [100 µM] (active); in the experiment on A498 renal it was -23.9% [100 µM] (active); in the experiment on CCRF-CEM leukemia, -34% [100 µM] (active); in the experiment with MOLT-4 leukemia, -18.4% [100 µM] (active); with SR leukemia it was 24.9% [100 µM]; in the experiment with RPMI-8226 leukemia, -32.9% [100 µM] (active). The growth with OVCAR-8 ovarian was -21.7% [100 µM] (active); in the experiment with OVCAR-5 ovarian, -45.4% [100 µM] (active); with SK-OV-3 ovarian, 11.3% [100 µM]; in the experiment with IGROV1 ovarian, -64% [100 µM] (active); with OVCAR-3 ovarian, -72.6% [100 µM] (active); in the experiment with HS 578T breast, -28.3% [100 µM] (active). Also, in the experiment with NCI/ADR-RES ovarian, the growth is -28.7% [100 µM] (active).
As for `CC1(C)C(=O)/C(=C\c2ccco2)C[C@]2(C)[C@H]3CC=C4[C@@H]5C[C@](C)(C(=O)O)CC[C@]5(C)CC[C@@]4(C)[C@]3(C)CC[C@@H]12`, the growth with SK-MEL-2 melanoma is -57.5% [100 µM] (active); with EKVX NSCLC, -71.4% [100 µM] (active); in the experiment with SN12C renal it was -50.8% [100 µM] (active); in the experiment with UO-31 renal it was -95.5% [100 µM] (active); with TK-10 renal it was -46.1% [100 µM] (active); in the experiment on ACHN renal, -79.9% [100 µM] (active). For the same compound, the growth with CAKI-1 renal was -66.6% [100 µM] (active); in the experiment on A498 renal, -89.2% [100 µM] (active); in the experiment with CCRF-CEM leukemia, -22.7% [100 µM] (active); in the experiment on MOLT-4 leukemia, -21% [100 µM] (active); in the experiment on SR leukemia, 46.8% [100 µM]; in the experiment with RPMI-8226 leukemia it was 0.425% [100 µM] (active). Besides, the growth is -46.1% [100 µM] (active) with OVCAR-8 ovarian; -46.2% [100 µM] (active) in the experiment with OVCAR-5 ovarian; -77.2% [100 µM] (active) in the experiment with SK-OV-3 ovarian; -61.9% [100 µM] (active) with IGROV1 ovarian; -60.1% [100 µM] (active) with OVCAR-3 ovarian; -16.2% [100 µM] (active) in the experiment on HS 578T breast. Moreover, the growth with NCI/ADR-RES ovarian was -49.5% [100 µM] (active).
Regarding `N#C/C(C(=O)c1ccccc1)=C1/C(=O)Nc2ccccc21`, the growth was 106% with SK-MEL-2 melanoma; 99.4% in the experiment with EKVX NSCLC; 93.1% with SN12C renal; 73.4% with UO-31 renal; 118% in the experiment on TK-10 renal; 98% in the experiment with ACHN renal. Besides, the growth in the experiment with CAKI-1 renal is 78.8%; with A498 renal it was 89%; in the experiment with CCRF-CEM leukemia, 103%; with MOLT-4 leukemia, 90.4%; in the experiment with SR leukemia, 112%; in the experiment on RPMI-8226 leukemia, 112%. In addition, the growth was 97.2% in the experiment with OVCAR-8 ovarian; 101% in the experiment with OVCAR-5 ovarian; 85.3% with SK-OV-3 ovarian; 86.1% in the experiment with IGROV1 ovarian; 108% with OVCAR-3 ovarian; 91.4% in the experiment on HS 578T breast. Also, the growth in the experiment with NCI/ADR-RES ovarian was 103%.
For `CCc1cccc(Cl)c1`, the growth was 118% with SK-MEL-2 melanoma; 105% with EKVX NSCLC; 90.6% in the experiment with SN12C renal; 85.3% in the experiment with UO-31 renal; 107% with TK-10 renal; 98.9% with ACHN renal. The growth with CAKI-1 renal was 108%; in the experiment with A498 renal, 120%; in the experiment on CCRF-CEM leukemia, 88.2%; in the experiment with MOLT-4 leukemia it was 98.1%; in the experiment on SR leukemia, 103%; in the experiment on RPMI-8226 leukemia it was 101%. Also, the growth is 104% with OVCAR-8 ovarian; 105% with OVCAR-5 ovarian; 107% with SK-OV-3 ovarian; 100% with IGROV1 ovarian; 110% in the experiment on OVCAR-3 ovarian; 118% in the experiment with HS 578T breast. Moreover, in the experiment on NCI/ADR-RES ovarian, the growth is 103%.
Take `O=C(Nc1cccnc1)c1ccc2ccc3ccc(C(=O)Nc4cccnc4)nc3c2n1`: the growth in the experiment with SK-MEL-2 melanoma is 25.8%; with EKVX NSCLC it was 54.4%; with SN12C renal it was 32.4%; in the experiment with UO-31 renal, 36.3%; in the experiment with TK-10 renal it was 37.1%; in the experiment with ACHN renal, 23.3%. Moreover, the growth in the experiment on CAKI-1 renal is 10.7%; with A498 renal it was -39.1% (active); with CCRF-CEM leukemia it was 28.5%; in the experiment with MOLT-4 leukemia, 32.1%; in the experiment on SR leukemia, 42.6%; in the experiment with RPMI-8226 leukemia, 18.7%. For the same compound, the growth in the experiment on OVCAR-8 ovarian was 22.6%; with OVCAR-5 ovarian, 36.9%; with SK-OV-3 ovarian it was 47.6%; in the experiment on IGROV1 ovarian it was 15.4%; in the experiment with OVCAR-3 ovarian, 23.3%; in the experiment with HS 578T breast it was 46.4%. The growth with NCI/ADR-RES ovarian was 79.8%.
On to `Cc1ccc(-n2nc3n(/c2=N\C(=O)NS(=O)(=O)c2ccc(C)cc2)CCN3C2=NCCN2)cc1`, for which the growth was 109% in the experiment with SK-MEL-2 melanoma; 99.5% in the experiment on EKVX NSCLC; 97% in the experiment on SN12C renal; 84.1% in the experiment with UO-31 renal; 101% in the experiment on TK-10 renal; 94.5% in the experiment on ACHN renal. The growth is 90% with CAKI-1 renal; 93.5% in the experiment with A498 renal; 107% with CCRF-CEM leukemia; 112% with MOLT-4 leukemia; 135% in the experiment on SR leukemia; 106% in the experiment with RPMI-8226 leukemia. For the same compound, the growth was 103% in the experiment on OVCAR-8 ovarian; 95.4% in the experiment with OVCAR-5 ovarian; 99.1% in the experiment with SK-OV-3 ovarian; 104% with IGROV1 ovarian; 109% with OVCAR-3 ovarian; 105% with NCI/ADR-RES ovarian.
